Assay [1] concerns the target Retinoic acid receptor RXR-alpha (Homo sapiens) (UniProt P19793). As to the kind of experiment: OT_NURR1_NURR1RXRa_0480: Odyssey Thera (OT) 8-hour HEK293T Protein Complementation Assay for Nurr1/retinoid X receptor (RXR) (AID 2283385; active = hit-call score of the fitted dose curve at least 0.9, where 1 is the maximum). The method in brief:
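Compounds are applied to HEK293T cells carrying Nurr1 and RXRα linked to reporter fragments. After 8 h, fluorescence intensity reports heterodimer formation, with DMSO as baseline.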

Assay [2] shares this target. Description: OT_NURR1_NURR1RXRa_1440: Odyssey Thera (OT) 24-hour HEK293T Protein Complementation Assay for Nurr1/retinoid X receptor (RXR) (AID 2283386; active = hit-call score of the fitted dose curve at least 0.9, where 1 is the maximum). The method in brief:
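Measured as fluorescence from a reconstituted split reporter, this 24 h HEK293T complementation assay scores compound-induced gain of Nurr1/RXRα association relative to DMSO.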

Assay [3] addresses Peroxisome proliferator-activated receptor gamma (Homo sapiens) (UniProt P37231). As to the kind of experiment: OT_PPARg_PPARgSRC1_0480: Odyssey Thera (OT) 8-hour Protein-Complementation Assay for Peroxisome Proliferator-activated Receptor Gamma / SRC-1 Co-activator (AID 2283387; active = hit-call score of the fitted dose curve at least 0.9, where 1 is the maximum;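 note: nuclear to cytoplasmic split Venus YFP fluorescence ratio reporting PPARg SRC-1 interaction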). In short, it runs like this:
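Read-out: 488 nm N/C fluorescence ratio from complemented Venus YFP fragments, ≥350 cells per image, gain-of-signal fitted against DMSO baseline. Fusions of PPARg/SRC-1 with IFP1/IFP2 expressed transiently in HEK293T; compounds applied 8 h.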

Assay [4] has the same target. Description: OT_PPARg_PPARgSRC1_1440: Odyssey Thera (OT) 24-hour Protein-Complementation Assay for Peroxisome Proliferator-activated Receptor Gamma/ SRC-1 Co-activator (AID 2283388; active = hit-call score of the fitted dose curve at least 0.9, where 1 is the maximum;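 note: nuclear to cytoplasmic ratio of reconstituted Venus YFP fluorescence in fixed imaged cells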). In short, it runs like this: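 Readout: nuclear-to-cytoplasmic 488 nm fluorescence ratio, ≥350 cells per image, 8 images per well, after 24 h compound exposure of HEK293T expressing PPARg/SRC-1 split-YFP fusions. Activity fitted in positive direction against DMSO.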

Read-out in assay [5]: Tumor necrosis factor receptor superfamily member 6 (Homo sapiens) (UniProt P25445)
As to the kind of experiment: LTEA_HepaRG_FAS: Life Technologies and Expression Analysis (LTEA) Assay for Fas cell surface death receptor (FAS) using HepaRG (AID 2283447). Particulars: mRNA level, 48 h; actives raise or lower the signal. In short, it runs like this:
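Differentiated human HepaRG cells, pre-cultured 48 h, were exposed in duplicate for 48 h to 8-point half-log concentrations (top 100 uM, 0.5% DMSO) in serum-free induction medium; FAS mRNA measured by qRT-PCR, normalized to ACTB/GAPDH/POLR2A, bidirectional fit versus DMSO.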

Read-out in assay [6]: Fatty acid synthase (Homo sapiens) (UniProt P49327)
Description: LTEA_HepaRG_FASN: Life Technologies and Expression Analysis (LTEA) Assay for Fatty Acid Synthase (FASN) using HepaRG (AID 2283448). Particulars: mRNA level, 48 h; actives raise or lower the signal. In short, it runs like this: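 Transcript-level assay: HepaRG liver cells are treated for 48 h across an eight-point range topping at 100 uM, and FASN mRNA, normalized to three housekeeping genes, is compared with DMSO controls in both directions.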

Read-out in assay [7]: Cyclin D2 (CCND2), CCND2 (gene 894)
As to the kind of experiment: LTEA_HepaRG_CCND2: Life Technologies and Expression Analysis (LTEA) Assay for Cyclin D2 (CCND2) using HepaRG (AID 2283449).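 Note: CCND2 transcript measured by TaqMan qRT-PCR and normalised to three housekeeping genes.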 To be noted: mRNA level, 48 h; actives raise or lower the signal. In short, it runs like this:
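Differentiated human HepaRG cells were exposed for 48 h in serum-free induction medium to eight half-log concentrations topping at 100 uM (0.5% DMSO vehicle). CCND2 mRNA was quantified by TaqMan qRT-PCR, normalised to ACTB, GAPDH and POLR2A, and fitted bidirectionally against DMSO.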

Read-out in assay [8]: Cyclin Dependent Kinase Inhibitor 1A (CDKN1A), CDKN1A (gene 1026)
As to the kind of experiment: LTEA_HepaRG_CDKN1A: Life Technologies and Expression Analysis (LTEA) Assay for Cyclin Dependent Kinase Inhibitor 1A (CDKN1A) using HepaRG (AID 2283450). To be noted: mRNA level, 48 h; actives raise or lower the signal. In short, it runs like this:
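HepaRG, 48 h dosing, 8-pt half-log series from 100 uM top, 0.5% DMSO vehicle, duplicates. Readout: TaqMan qRT-PCR of CDKN1A transcript, housekeeping-normalized (ACTB, GAPDH, POLR2A). Up/down curve fit relative to DMSO.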

Read-out in assay [9]: Cyclin D1 (CCND1), CCND1 (gene 595)
As to the kind of experiment: LTEA_HepaRG_CCND1: Life Technologies and Expression Analysis (LTEA) Assay for Cyclin D1 (CCND1) using HepaRG (AID 2283451). To be noted: mRNA level, 48 h; actives raise or lower the signal. The method in brief:
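qRT-PCR (Fluidigm 96.96 array) read-out of transcript level, housekeeping-normalized (ACTB/GAPDH/POLR2A). HepaRG cells, 48 h chemical exposure, 8-point half-log series from 100 uM, 0.5% DMSO vehicle; gain or loss relative to DMSO baseline.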

Read-out in assay [10]: catalase (CAT), CAT (gene 847)
As to the kind of experiment: LTEA_HepaRG_CAT: Life Technologies and Expression Analysis (LTEA) Assay for catalase (CAT) using HepaRG (AID 2283452). Particulars: mRNA level, 48 h; actives raise or lower the signal. In short, it runs like this: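 Differentiated HepaRG cells in serum-free induction medium were dosed 48 h in duplicate, eight half-log concentrations from 100 uM in 0.5% DMSO. Transcript measured by TaqMan qRT-PCR, normalised to ACTB/GAPDH/POLR2A, fitted bidirectionally against DMSO.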

Read-out in assay [11]: flavin-containing dimethylaniline monooxygenases 3 (FMO3), FMO3 (gene 2328)
Description: LTEA_HepaRG_FMO3: Life Technologies and Expression Analysis (LTEA) Assay for flavin-containing dimethylaniline monooxygenases 3 (FMO3) using HepaRG (AID 2283453).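 For AC50: FMO3 transcript by TaqMan qRT-PCR normalized to ACTB GAPDH and POLR2A.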 Particulars: mRNA level, 48 h; actives raise or lower the signal. The method in brief: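 HepaRG, 48 h exposure, 8-pt half-log series from 100 uM, 0.5% DMSO vehicle, duplicates; FMO3 transcript by Fluidigm TaqMan qRT-PCR, housekeeping-normalized; gain/loss fit vs DMSO.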

Read-out in assay [12]: Cytochrome P450 (CYP1A1), CYP1A1 (gene 1543)
Description: LTEA_HepaRG_CYP1A1: Life Technologies and Expression Analysis (LTEA) Assay for Cytochrome P450 (CYP1A1) using HepaRG (AID 2283454). To be noted: mRNA level, 48 h; actives raise or lower the signal. In short, it runs like this:
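qRT-PCR read-out: CYP1A1 transcript normalized to three housekeeping genes, fitted bidirectionally against 0.5% DMSO vehicle baseline. Human HepaRG cells, 48 h chemical exposure, 8-point half-log series topping at 100 uM.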

Read-out in assay [13]: CFLAR gene, CFLAR (gene 8837)
Description: LTEA_HepaRG_CFLAR: Life Technologies and Expression Analysis (LTEA) Assay for CFLAR gene using HepaRG (AID 2283455). Particulars: mRNA level, 48 h; actives raise or lower the signal. In short, it runs like this:
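HepaRG cells were plated for 48 h, switched to serum-free induction medium, then exposed in duplicate for 48 h to 8 concentrations (top 100 uM, half-log steps, 0.5% DMSO). CFLAR mRNA was measured by qRT-PCR, normalized to ACTB, GAPDH and POLR2A.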

Assay [14] in a line: CEETOX_H295R_PROG: CeeTox H295R High-throughput Steroidogenesis Assay for Progesterone (PROG) (AID 2283442). To be noted: actives raise or lower the signal. In short, it runs like this: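 Progesterone read-out: HPLC-MS/MS on MTBE extracts of conditioned medium after 48 h chemical exposure of forskolin-primed (10 uM, 48 h) H295R cells. Gain or loss of signal was fitted relative to DMSO baseline.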

A short description of assay [15]: CEETOX_H295R_11DCORT: CeeTox H295R High-throughput Steroidogenesis Assay for 11-Deoxycortisol (11DCORT) (AID 2283432). Particulars: actives raise or lower the signal. The method in brief:
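H295R cells; 10 uM forskolin prestim 48 h; compound in 0.1% DMSO 48 h; media extracted with MTBE; 11-deoxycortisol by LC-MS/MS, 7-point standard curve; gain/loss vs DMSO baseline; viability by MTT in same wells.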

Assay [16] is described as follows: CEETOX_H295R_ANDR: CeeTox H295R High-throughput Steroidogenesis Assay for Androstenedione (ANDR) (AID 2283436). Particulars: actives raise or lower the signal. In short, it runs like this: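 H295R human adrenal cells (passages ≤10) were exposed to test chemicals for 48 h; androstenedione in medium was MTBE-extracted and quantified by HPLC-MS/MS against a 7-point standard curve. Bidirectional fitting used DMSO as baseline.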

Assay [17] in a line: CEETOX_H295R_CORTIC: CeeTox H295R High-throughput Steroidogenesis Assay for Corticosterone (CORTIC) (AID 2283437).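 Note: corticosterone secreted into medium quantified by mass spectrometry.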 Particulars: actives raise or lower the signal. In short, it runs like this:
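H295R cells were prestimulated 48 h with 10 uM forskolin, then exposed 48 h to test chemical in 0.1% DMSO. Medium corticosterone was MTBE-extracted and quantified by HPLC-MS/MS; bidirectional fit versus DMSO baseline.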

Assay [18] is described as follows: CEETOX_H295R_CORTISOL: CeeTox H295R High-throughput Steroidogenesis Assay for Cortisol (AID 2283438).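 Note: cortisol secreted into medium quantified by LC-MS/MS.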 To be noted: actives raise or lower the signal. The method in brief:
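Human adrenocortical H295R cells (passage ≤10) received test chemicals for 48 h after forskolin priming. Secreted cortisol was measured by LC-MS/MS.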

A short description of assay [19]: CEETOX_H295R_DOC: CeeTox H295R High-throughput Steroidogenesis Assay for DOC (AID 2283439). Particulars: actives raise or lower the signal. In short, it runs like this:
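Secreted DOC was quantified from H295R media by HPLC-MS/MS after 48 h chemical exposure following 48 h forskolin (10 uM) prestimulation. Values were fitted in both directions relative to DMSO, the negative control and baseline.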

In assay [20] the target is Bile acid receptor (Homo sapiens) (UniProt Q96RI1). Description: OT_FXR_FXRSRC1_1440: Odyssey Thera (OT) 24-hour HEK293T Protein-Complementation Assay for Farnesoid X receptor/SRC-1 Co-activator (AID 2283384; active = hit-call score of the fitted dose curve at least 0.9, where 1 is the maximum). In short, it runs like this: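 Cell-based binding reporter: interaction of FXR with SRC-1 brings reporter fragments together, giving a fluorescence signal read 24 h after dosing of HEK293T cells.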
Sequence of Bile acid receptor (Homo sapiens) (Q96RI1 whole entry, looked up, the tested form may be a part): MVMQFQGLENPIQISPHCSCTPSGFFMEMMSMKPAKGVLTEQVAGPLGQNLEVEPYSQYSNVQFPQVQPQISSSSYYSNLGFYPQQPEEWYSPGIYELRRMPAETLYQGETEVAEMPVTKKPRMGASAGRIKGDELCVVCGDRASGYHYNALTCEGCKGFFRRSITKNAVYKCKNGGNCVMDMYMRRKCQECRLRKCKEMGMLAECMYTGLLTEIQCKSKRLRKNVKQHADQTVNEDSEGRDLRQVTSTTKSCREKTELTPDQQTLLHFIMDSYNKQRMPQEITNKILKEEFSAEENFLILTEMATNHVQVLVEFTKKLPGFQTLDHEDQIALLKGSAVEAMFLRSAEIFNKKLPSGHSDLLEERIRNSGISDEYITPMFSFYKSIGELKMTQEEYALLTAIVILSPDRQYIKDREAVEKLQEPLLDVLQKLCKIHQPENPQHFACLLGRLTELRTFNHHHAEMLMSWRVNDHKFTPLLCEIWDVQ

“And” between values parts separate entries of the source, which are not always exact repeats. Equal entries are not always repeated. Results filed as inconclusive are left out. More than one record can exist for a structure, and the calls need not agree. The source made the active and inactive calls. Rule for the calls, unless noted: active = hit-call score of the fitted dose curve at least 0.9, where 1 is the maximum; inactive = score below 0.9.

Sequence of Fatty acid synthase (Homo sapiens) (P49327 whole entry, looked up): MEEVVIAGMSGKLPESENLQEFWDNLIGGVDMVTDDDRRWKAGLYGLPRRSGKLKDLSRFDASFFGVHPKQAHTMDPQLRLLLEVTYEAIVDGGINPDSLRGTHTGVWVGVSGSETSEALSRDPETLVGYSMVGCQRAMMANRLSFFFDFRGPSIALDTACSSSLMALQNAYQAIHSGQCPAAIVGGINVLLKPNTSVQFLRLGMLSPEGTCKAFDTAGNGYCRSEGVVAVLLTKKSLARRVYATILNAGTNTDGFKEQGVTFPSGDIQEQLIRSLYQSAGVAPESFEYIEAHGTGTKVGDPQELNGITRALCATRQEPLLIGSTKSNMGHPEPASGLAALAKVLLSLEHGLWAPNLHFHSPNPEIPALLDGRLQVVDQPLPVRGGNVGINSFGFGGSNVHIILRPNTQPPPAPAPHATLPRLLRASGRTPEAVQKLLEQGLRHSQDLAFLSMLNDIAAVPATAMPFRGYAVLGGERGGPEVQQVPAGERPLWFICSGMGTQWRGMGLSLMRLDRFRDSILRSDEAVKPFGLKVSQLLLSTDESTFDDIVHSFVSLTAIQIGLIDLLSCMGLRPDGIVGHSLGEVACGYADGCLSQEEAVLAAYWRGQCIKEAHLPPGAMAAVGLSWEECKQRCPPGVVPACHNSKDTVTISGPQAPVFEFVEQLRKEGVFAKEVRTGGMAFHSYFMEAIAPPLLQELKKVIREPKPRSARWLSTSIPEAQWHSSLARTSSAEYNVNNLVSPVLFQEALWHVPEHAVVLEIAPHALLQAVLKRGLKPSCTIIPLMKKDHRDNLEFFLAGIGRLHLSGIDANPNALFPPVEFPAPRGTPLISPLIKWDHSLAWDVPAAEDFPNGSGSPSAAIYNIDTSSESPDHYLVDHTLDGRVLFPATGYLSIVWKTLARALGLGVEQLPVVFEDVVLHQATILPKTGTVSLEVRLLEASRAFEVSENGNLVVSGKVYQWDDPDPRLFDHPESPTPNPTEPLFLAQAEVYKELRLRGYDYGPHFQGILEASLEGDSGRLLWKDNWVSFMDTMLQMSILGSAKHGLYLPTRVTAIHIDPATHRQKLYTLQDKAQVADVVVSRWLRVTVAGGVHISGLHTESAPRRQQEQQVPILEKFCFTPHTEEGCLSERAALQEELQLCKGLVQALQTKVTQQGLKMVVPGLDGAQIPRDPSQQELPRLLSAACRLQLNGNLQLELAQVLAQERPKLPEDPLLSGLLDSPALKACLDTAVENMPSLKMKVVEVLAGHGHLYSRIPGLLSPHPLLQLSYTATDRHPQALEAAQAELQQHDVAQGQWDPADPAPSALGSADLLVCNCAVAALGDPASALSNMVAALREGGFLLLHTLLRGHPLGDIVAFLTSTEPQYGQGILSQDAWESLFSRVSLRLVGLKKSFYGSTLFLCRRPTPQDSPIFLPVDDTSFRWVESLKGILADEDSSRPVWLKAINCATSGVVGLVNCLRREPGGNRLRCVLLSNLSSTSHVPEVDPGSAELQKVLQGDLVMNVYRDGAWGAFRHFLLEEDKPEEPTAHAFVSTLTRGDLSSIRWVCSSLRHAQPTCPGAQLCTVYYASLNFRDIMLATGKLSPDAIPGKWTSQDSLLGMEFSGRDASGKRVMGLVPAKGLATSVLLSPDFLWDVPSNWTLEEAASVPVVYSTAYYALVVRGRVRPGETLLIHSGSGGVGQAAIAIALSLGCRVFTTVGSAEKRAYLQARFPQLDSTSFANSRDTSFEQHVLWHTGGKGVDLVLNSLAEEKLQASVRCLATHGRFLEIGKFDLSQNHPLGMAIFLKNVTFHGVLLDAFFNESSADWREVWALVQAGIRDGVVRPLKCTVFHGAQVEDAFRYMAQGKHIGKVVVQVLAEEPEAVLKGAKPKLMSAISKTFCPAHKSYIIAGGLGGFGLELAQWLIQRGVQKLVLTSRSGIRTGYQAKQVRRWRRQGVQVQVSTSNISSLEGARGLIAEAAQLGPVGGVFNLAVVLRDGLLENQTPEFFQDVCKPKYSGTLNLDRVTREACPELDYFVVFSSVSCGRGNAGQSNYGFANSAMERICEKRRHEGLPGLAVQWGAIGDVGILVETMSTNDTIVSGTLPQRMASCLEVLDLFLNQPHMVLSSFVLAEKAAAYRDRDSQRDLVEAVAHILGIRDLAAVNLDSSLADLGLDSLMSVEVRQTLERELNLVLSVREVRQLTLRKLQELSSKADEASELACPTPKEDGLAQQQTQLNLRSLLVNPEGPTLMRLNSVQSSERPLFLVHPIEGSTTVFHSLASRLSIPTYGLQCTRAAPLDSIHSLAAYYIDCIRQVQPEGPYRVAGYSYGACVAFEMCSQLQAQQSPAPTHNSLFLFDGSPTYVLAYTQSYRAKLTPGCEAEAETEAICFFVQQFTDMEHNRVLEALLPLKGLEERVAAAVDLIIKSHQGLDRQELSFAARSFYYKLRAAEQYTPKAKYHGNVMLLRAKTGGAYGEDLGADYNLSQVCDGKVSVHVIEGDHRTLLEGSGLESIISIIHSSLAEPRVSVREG
Sequence of Retinoic acid receptor RXR-alpha (Homo sapiens) (P19793 whole entry, looked up, the tested form may be a part): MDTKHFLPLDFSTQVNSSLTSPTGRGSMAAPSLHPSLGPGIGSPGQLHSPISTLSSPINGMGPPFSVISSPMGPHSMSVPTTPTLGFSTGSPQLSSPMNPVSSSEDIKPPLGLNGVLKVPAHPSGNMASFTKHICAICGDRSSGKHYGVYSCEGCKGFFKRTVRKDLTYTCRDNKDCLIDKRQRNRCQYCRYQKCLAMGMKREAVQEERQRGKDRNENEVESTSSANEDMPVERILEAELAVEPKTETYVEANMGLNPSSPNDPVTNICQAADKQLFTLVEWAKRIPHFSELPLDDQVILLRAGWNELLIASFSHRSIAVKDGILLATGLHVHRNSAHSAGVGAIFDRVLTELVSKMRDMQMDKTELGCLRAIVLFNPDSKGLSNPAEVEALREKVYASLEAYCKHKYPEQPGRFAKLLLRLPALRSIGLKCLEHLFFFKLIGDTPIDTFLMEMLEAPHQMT
Sequence of Peroxisome proliferator-activated receptor gamma (Homo sapiens) (P37231 whole entry, looked up, the tested form may be a part): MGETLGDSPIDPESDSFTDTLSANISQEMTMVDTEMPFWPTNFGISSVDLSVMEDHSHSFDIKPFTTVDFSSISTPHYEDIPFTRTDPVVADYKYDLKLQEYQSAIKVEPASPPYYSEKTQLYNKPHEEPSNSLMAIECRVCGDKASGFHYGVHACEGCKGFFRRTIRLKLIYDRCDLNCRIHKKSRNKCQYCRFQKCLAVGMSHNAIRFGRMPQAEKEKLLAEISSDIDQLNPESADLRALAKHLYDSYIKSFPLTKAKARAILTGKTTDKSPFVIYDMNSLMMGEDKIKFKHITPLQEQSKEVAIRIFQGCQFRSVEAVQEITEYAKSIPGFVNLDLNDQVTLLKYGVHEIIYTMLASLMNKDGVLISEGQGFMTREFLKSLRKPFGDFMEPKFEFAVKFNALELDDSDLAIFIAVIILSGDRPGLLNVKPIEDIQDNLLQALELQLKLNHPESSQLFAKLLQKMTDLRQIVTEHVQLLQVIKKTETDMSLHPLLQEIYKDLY

For the compound `CC[C@@H]1C[C@H](N(Cc2cc(C(F)(F)F)cc(C(F)(F)F)c2)C(C)=O)c2cc(C(F)(F)F)ccc2N1C(=O)OC(C)C`, the outcome in assay [1], in assay [2], in assay [3], in assay [4], in assay [5] and in assay [6] was inactive. In addition, the call in assay [7], in assay [8], in assay [9], in assay [10], in assay [11] and in [13] was inactive. In addition, the concentration at half-maximal activity (AC50) in assay [12] was 16.7 µM (active).
As for `COc1ccc2cc(S(=O)(=O)N[C@H](CC(=O)N[C@H](Cc3ccc(CN4[C@H](C)CCC[C@@H]4C)cc3)C(=O)N(C)C(C)C)c3ccc4c(c3)OCO4)ccc2c1`, the AC50 in assay [1] was 11.1 µM (active); in assay [5], 15.1 µM (active); in [10], 17.7 µM (active); in assay [11], 17.3 µM (active); in assay [12] it was 24.4 µM (active); in assay [13], 15.1 µM (active). For the same compound, the compound was classed as inactive in assay [3], in assay [4] and in assay [6].
As for `Cc1cccc2ccccc12`, the compound was called inactive in [1], in assay [2], in assay [3], in assay [4], in [5] and in assay [6]. The compound was called inactive in [7], in assay [8], in [10], in assay [11], in assay [12] and in assay [13].
For `CCN(Cc1cccc(S(=O)(=O)O)c1)c1ccc(C(=C2C=CC(=[N+](CC)Cc3cccc(S(=O)(=O)O)c3)C=C2)c2ccccc2S(=O)(=O)[O-])cc1`, the result in [1], in [2], in assay [3], in [4], in assay [5] and in [6] was inactive. The outcome in assay [7], in assay [8], in assay [9], in assay [10], in assay [11] and in assay [13] was inactive. Further, the AC50 in assay [2] was 46.6 µM (active); in assay [12] it was 32.2 µM (active).
Regarding `O=C1c2ccccc2C(=O)N1CCc1noc(-c2ccc(CN3CCCCCC3)s2)n1`, the compound was classed as inactive in [3], in assay [4], in assay [14], in assay [5], in assay [6] and in assay [7]. The outcome in assay [10], in [11] and in [13] was inactive. For the same compound, the AC50 in assay [12] was 8.04 µM (active).
For `Oc1ccc2ccccc2c1`, the result in assay [2], in [3], in [4], in assay [15], in assay [17] and in assay [18] was inactive. The result in assay [19], in assay [14], in assay [5], in [6], in assay [7] and in assay [10] was inactive. For the same compound, the call in [11] and in [13] was inactive. Moreover, the half-maximal activity concentration (AC50) in [16] is 76.7 µM (active); in assay [12], 66.8 µM (active).
As to `COCC(C)OCC(C)OCC(C)O` (configuration not stated), the outcome in assay [1], in assay [2], in assay [3], in assay [4], in [5] and in assay [6] was inactive. Also, the call in assay [7], in assay [9], in [10], in [11], in assay [12] and in [13] was inactive.
On to `O=C(O)Cc1cc(I)c(Oc2ccc(O)c(I)c2)c(I)c1`, for which the AC50 in [20] is 28.6 µM (active) and 29 µM (active) and 23.8 µM (active); in assay [5] it was 88.6 µM (active); in assay [6] it was 50 µM (active); in [8] it was 82.7 µM (active); in assay [10], 9.92 µM (active); in [11], 91.2 µM (active). Further, the call in [3], in assay [4], in assay [7], in assay [12] and in [13] was inactive.

Source of the values: PubChem BioAssay (EPA / NIEHS).
